# Data as given in PubChem BioAssay AID618 (Sanford-Burnham Center for Chemical Genomics, 2007).
# Screen size: about 87,000 compounds; about 540 (0.62%) were called active. The rule behind the calls is not given here. What follows is part of a selection rich in actives, with near analogues and random picks from the rest. Measured potencies and affinities stand elsewhere.
# Test: MT1-MMP gene expression reporter suppression – cell-based, luciferase reporter, luminescence (AID 618);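 note: actives suppress MT1-MMP promoter-driven transcription so potencies describe inhibitors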
# Conditions: MT1-MMP promoter luciferase reporter cells
row,Compound,outcome
1,CCCN1[C@@H]2C[C@@H](O)CC[C@@H]2C[C@H]1C(=O)OC,inactive
2,Cc1nc2c(=O)n(C)c(=O)nc-2n(C)n1,active
3,CCOC(=O)C1=C(N)Oc2ccccc2C12C(=O)N(CC(=O)OC)C(CC(=O)OC)=C2C(=O)OC (stereo not given),inactive
4,Nc1ccccc1C(=O)OC1CSC1,inactive
5,CCCCCCOC(=O)c1ccccc1N,inactive
6,CCn1c(=O)cc(OCC(=O)N2CCN(Cc3ccc4c(c3)OCO4)CC2)c2ccccc21,inactive
7,CCOC(=O)CC1=C(C(=O)OCC)C2(C(=O)N1CC(=O)OC)C(C#N)=C(N)Oc1ccccc12 (stereo not given),inactive
8,O=c1[nH]c2ccccc2n1CCCN1CCC(n2c(=O)[nH]c3cc(Cl)ccc32)CC1,inactive
9,COc1cccc(OCC(=O)N2CCN(C)CC2)c1,inactive
10,CN(C)CCN=Cc1c(O)n(-c2cccc3ccccc23)c(=O)[nH]c1=O,inactive
11,Cc1ccc(-n2nc(C)cc2NC(=O)COc2cc(C)cc3oc(=O)c4c(c23)CCC4)cc1,inactive
12,C[C@H]1CCC/C=C/C2C[C@H](O)CC2[C@H](O)/C=C/C(=O)O1 (stereo not given in full),active
13,COC(=O)[C@@H]1[C@@H](C(=O)OC)C2(c3ccccc3-c3ccccc32)N(c2ccc(Cl)cc2)N1C#N,inactive
14,O=C1CC(N2CCC(n3c(=O)[nH]c4ccccc43)CC2)C(=O)N1c1ccc(F)cc1 (stereo not given),inactive
15,CN(C)CCCN=Cc1c(O)n(CCc2ccc(F)cc2)c(=O)[nH]c1=O,inactive
16,CC12CN3CC(C)(CN(C1)P3(=O)Oc1ccccc1)C2=O (stereo not given),inactive
17,CN1CCN(C(=O)COc2ccc(S(=O)(=O)N(C)Cc3ccccc3)cc2)CC1,inactive
18,Cc1ccc(C2(O)CC(C)N(C)CC2C)cc1 (stereo not given),inactive
19,CCC/C=C(\CCC)C(NP(=O)(c1ccccc1)c1ccccc1)c1ccccc1 (stereo not given),inactive
20,CC(C)c1cccc(C(C)C)c1OCCn1ccnc1,inactive

row,Compound,outcome
1,O=c1[nH]c2ccccc2n1C1CCN(CCCC(c2ccc(F)cc2)c2ccc(F)cc2)CC1,active
2,Cn1c(O)c(C=NCc2cccs2)c(=O)n(C)c1=O,inactive
3,C[C@H]1CCC[C@@H](O)CCC/C=C/c2cc(O)cc(O)c2C(=O)O1,inactive
4,C[C@H]1CCCC(=O)CCC/C=C/c2cc(O)cc(O)c2C(=O)O1,inactive
5,O=C1CN=C(c2ccccc2)c2oc3ccc(Br)cc3c2N1,inactive
6,CCCCn1c(O)c(C(C)=Nc2c(C)n(C)n(-c3ccccc3)c2=O)c(=O)[nH]c1=O,inactive
7,CCCCn1c(O)c(C=NC2CC3CCC2(C)C3(C)C)c(=O)[nH]c1=O (stereo not given),inactive
8,COC(=O)C[C@]1(C(=O)OC)CN(C#N)N(c2ccc(Cl)cc2)C12c1ccccc1-c1ccccc12,active
9,COc1ccc(Nc2ncc(C(=O)N3CCC4(CC3)OCCO4)c3ccccc23)cc1,inactive
10,COc1cccc(OC)c1C1=NCC(=O)Nc2c1oc1ccc(Br)cc21,active
11,CN1CCN(C(=O)COc2ccc(-c3nc4ccccc4s3)cc2)CC1,active
12,CCOc1cc(-c2nc3c(C)cccn3c2NCC2CCCO2)ccc1O (stereo not given),inactive
13,CCN1CCN(C(=O)COc2cc(=O)n(CC)c3ccccc23)CC1,inactive
14,CC(C)CCC1(CCc2ccncc2)C(=O)NC(=O)NC1=O,inactive
15,CCC(C)OC(=O)c1c(N)n(Cc2cccs2)c2nc3ccccc3nc12 (stereo not given),inactive
16,c1ccc2c(CNC3CCCCCC3)c[nH]c2c1,inactive
17,Cc1ccc(N(C)C(=O)Oc2cccc3cccnc23)cc1,inactive
18,COC(=O)C1CN(C#N)N(c2ccc(Cl)cc2)C12c1ccccc1-c1ccccc12 (stereo not given),active
19,CCCCOP(=O)(CN1CCOCC1)OCCCC,inactive
20,Nc1ccccc1C(=O)OCCOc1ccccc1,active
